Screen size: about 350,000 compounds; about 6,000 (1.7%) were called active. Inconclusive results (about 5%) are left out. No stated cut-off is given here; in the data, active means CPE inhibition above about 20% (passing the limit was not always enough); inconclusive means no clear call, values can overlap the other calls; tested in BHK-21 cells. Many of the other results were omitted from the sample, so actives are more common in it than they were.
Test: inhibitors of DENV2 cytopathic effect, primary screen, cell-based, plate reader, single concentration (AID 651640);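 further: 0% = median of neutral control wells and 100% = median of positive control wells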
Conditions: DENV2-infected cells, cytopathic effect rescue, at 9.99 µM, hits give high values

| Structure (SMILES) | CPE inhibition |
| --- | --- |
| CCS(=O)(=O)N1CC2(CN(C(=O)c3ccc(F)cc3)[C@H](CO)c3c2c2ccc(OC)cc2n3C)C1 | 21.9% (active) |
| O=C(NC[C@H]1CC[C@@H]2[C@@H](CN2S(=O)(=O)c2ccccc2F)O1)C1CCCCC1 | -10.6% (inactive) |
| Nc1ccccc1-c1cn(CC(=O)Nc2ccon2)nn1 | 15.8% (inactive) |
| Cc1noc(C)c1NC(=O)Nc1ccc2c(c1)C(=O)N([C@H](C)CO)C[C@@H](C)[C@H](CN(C)S(=O)(=O)c1ccc(Cl)cc1)OCCCC[C@H](C)O2 | -4.55% (inactive) |
| COc1ccc2c3c(n(C)c2c1)[C@@H](CO)N(C(C)=O)CC31CCN(Cc2nccs2)CC1 | -1.04% (inactive) |
| C[C@@H]1CN([C@H](C)CO)C(=O)c2cccc(NC(=O)NC3CCCCC3)c2O[C@H]1CN(C)Cc1ccc(C(F)(F)F)cc1 | 0.691% (inactive) |
| CN(C)C(=O)c1ccc(-c2ccc([C@H]3[C@@H](CO)N4C(=O)CN(C(=O)CC5CC5)C[C@@H]34)cc2)cc1 | -1.06% (inactive) |
| COc1ccc(S(=O)(=O)N(C)C[C@@H]2OCCCC[C@@H](C)Oc3ccc(NC(=O)c4ccccc4)cc3C(=O)N([C@@H](C)CO)C[C@H]2C)cc1 | 53.6% (active) |
| COCCn1c(SCC(=O)Nc2cc(Cl)ccc2OC)nc2c(c1=O)SC(C)C2 (stereo not given) | 1.59% (inactive) |
| O=C(Nc1ccccc1)N[C@@H]1CC[C@H](CCn2cc(-c3ccccc3F)nn2)O[C@@H]1CO | 10.9% (inactive) |
| CO[C@@H]1CN(C)C(=O)c2cc(NC(=O)c3cnccn3)ccc2OC[C@@H](C)N(CC2CC2)C[C@H]1C | -5.97% (inactive) |
| O=C(Nc1ccc(-c2ccccc2)cc1)[C@@H]1[C@@H](CO)[C@@H]2Cn3c(cccc3=O)[C@H]1N2Cc1ccncc1 | -0.731% (inactive) |
| Cc1ccc(S(=O)(=O)Nc2ccc3c(c2)C(=O)N([C@@H](C)CO)C[C@@H](C)[C@H](CN(C)Cc2ccncc2)O3)cc1 | 35.3% (active) |
| CO[C@@H](CN(C)C(=O)c1ccc2c(c1)OCO2)[C@@H](C)CN([C@H](C)CO)S(=O)(=O)c1ccccc1 | -3.46% (inactive) |
| O=C(C[C@@H]1CC[C@H]2[C@@H](COC[C@H](O)CN2S(=O)(=O)c2ccc(F)cc2)O1)N[C@H]1CCN(Cc2ccccc2)C1 | 24.2% (active) |
| CCCC(=O)Nc1ccc2c(c1)C(=O)N(C)C[C@@H](OC)[C@H](C)CN(C(C)=O)[C@H](C)CO2 | 4.44% (inactive) |
| Cc1noc(C)c1S(=O)(=O)N(C)C[C@@H]1OCCCC[C@@H](C)Oc2ccc(NC(=O)Nc3ccccc3)cc2C(=O)N([C@H](C)CO)C[C@@H]1C | 3.34% (inactive) |
| FC(F)(F)c1ccc(-c2cccc3c2C2CC3CCN2Cc2ccccc2)cc1 (stereo not given) | -4.78% (inactive) |
| C[C@H]1CCCCO[C@@H](CN(C)Cc2ccc3c(c2)OCO3)[C@@H](C)CN([C@@H](C)CO)C(=O)c2cc(NC(=O)Nc3ccc(F)cc3)ccc2O1 | 23% (active) |
| CO[C@H]1CN(C)C(=O)c2ccc(NC(=O)Nc3c(C)noc3C)cc2OC[C@@H](C)NC[C@H]1C | 1.98% (inactive) |
| C[C@H]1CN([C@@H](C)CO)C(=O)c2cccc(NC(=O)c3cnccn3)c2O[C@@H]1CN(C)Cc1ccc(Oc2ccccc2)cc1 | 2.15% (inactive) |
| COc1ccc(C#Cc2ccc3c(c2)[C@]2(C(=O)N3)[C@H](c3ccccc3OCCO)N3[C@H](c4ccccc4)[C@H](c4ccccc4)OC(=O)[C@H]3[C@@H]2C(=O)N2CCCCCCC2)cc1 | 22.3% (active) |
| CC(C)NC(=O)N(C)C[C@H]1Oc2c(NC(=O)C3CCCCC3)cccc2C(=O)N([C@@H](C)CO)C[C@H]1C | -3.61% (inactive) |
| CCC(=O)N1CCCCN2[C@H](C1)[C@@H](c1ccc(/C=C/c3ccccc3)cc1)[C@@H]2CO | -4.84% (inactive) |
| C[C@@H]1CN([C@@H](C)CO)C(=O)c2cc(NC(=O)Nc3cccc4ccccc34)ccc2O[C@@H](C)CCCCO[C@@H]1CN(C)S(=O)(=O)c1ccc(Cl)cc1 | -12.5% (inactive) |

Reference: PubChem BioAssay AID651640 (Broad Institute, 2012)
